Source: PubChem
D2 antag – antagonists of human D2 dopamine receptor. HEK293 TREx D2 cells, calcium flux, dopamine EC80. inhibition, % at 10 µM. actives 2% (n = 340,000). AID 485344; in the data active = inhibition above about 30%; inactive = below that, where a call was filed; note: 0% is about no effect
Target sequence (P14416 whole entry, looked up): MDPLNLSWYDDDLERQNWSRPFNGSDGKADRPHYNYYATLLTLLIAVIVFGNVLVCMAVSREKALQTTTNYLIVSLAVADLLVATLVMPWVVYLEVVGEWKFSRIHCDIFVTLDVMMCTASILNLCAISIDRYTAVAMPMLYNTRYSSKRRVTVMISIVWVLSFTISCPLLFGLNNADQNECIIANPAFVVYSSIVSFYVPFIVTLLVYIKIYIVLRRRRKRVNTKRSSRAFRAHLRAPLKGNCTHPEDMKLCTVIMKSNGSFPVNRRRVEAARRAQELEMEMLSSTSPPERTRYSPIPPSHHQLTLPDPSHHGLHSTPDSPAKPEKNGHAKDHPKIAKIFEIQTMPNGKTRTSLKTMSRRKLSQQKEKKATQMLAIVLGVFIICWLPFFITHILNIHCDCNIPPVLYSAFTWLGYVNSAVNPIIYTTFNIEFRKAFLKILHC
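In this primary screen, negative modulation is detected by tracking calcium flux after an EC80 dopamine challenge in inducible HEK293 T-REx D2 cells preexposed to test compound for 180 s.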
D2 PAM-1 – potentiates the human D2 dopamine receptor allosterically; DiscoveRx D2 beta-arrestin cells, luminescence, 90 min; 100% = 57 uM dopamine signal; AID 624464; potentiation, % (concentration not given with the values); actives 0.23% (n = 360,000); in the data active = potentiation above about 50%; inconclusive = mostly about 30% to 49%
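D2 cells co-treated with compound plus 50 nM dopamine (EC20) for 90 min at 37 deg C to detect potentiation. Beta-arrestin recruitment was read as enzyme-fragment luminescence after 1 h at ambient temperature. Full response was set by 57 uM dopamine.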
D2 ag-1 – agonists of human D2 dopamine receptor (beta-arrestin) | P14416 | DiscoveRx PathHunter D2 beta-arrestin, luminescence, 90 min; 100% = 57 uM dopamine signal | activation, % (no concentration beside the values) | actives 0.084% (n = 360,000) | AID 624465; in the data active = activation above about 40%; inconclusive = between about 15% and that limit
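DiscoveRx PathHunter D2 beta-arrestin cells (2,100/well) attached overnight, then compound-stimulated 90 min at 37 C in HBSS/10 mM HEPES/0.1% Tween-20 buffer; beta-galactosidase complementation read by luminescence after 1 h at ambient temperature. Dopamine 57 uM final (EC100) as control.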
D2 PAM-2 – positively modulates the human D2 dopamine receptor allosterically. P14416. HEK293 T-REx D2, calcium flux, EC20 dopamine potentiation. potentiation, % at 10 µM. actives 0.34% (n = 340,000). AID 485347;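 active = potentiation over 3 SD above the plate norm, cut at about 30% in these data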; note: 0% is about no effect
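Potentiation of an EC20 dopamine calcium response is measured in a force-coupled, tetracycline-inducible Hek293 Trex D2 line. Compound-only kinetic reads over 180 s flag agonists before dopamine addition.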
D2 ag-2 – activates the human D2 dopamine receptor; AID 485358; activation, % at 2 µM; HEK293 T-REx D2 cells, calcium flux agonist mode; actives 0.53% (n = 340,000); P14416;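 active = activation over 3 SD above normal in the single-dose calcium agonist read, cut at about 30% in these data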; note: 0% is about no effect
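Agonism scored from kinetic calcium signal (1 read/sec, 180 s) following compound pin transfer, after a 10 s baseline. Cells: HEK293 Trex line expressing inducible D2 receptor coupled to calcium, dye-loaded after overnight culture at 30 C.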
* marks the source's active call; other numbers are inactive results; ? = inconclusive; / = not tested or not shown. Compounds with a hit are over-represented: about 2.4% of the library has one in this group of screens.

SMILES	D2 antag	D2 PAM-1	D2 ag-1	D2 PAM-2	D2 ag-2
O=C(NCCC1=CCCCC1)c1ccc2c(c1)ncn2-c1ccc(F)c(F)c1	/	/	/	-10	1
Brc1cccc(OCCCCN2CCCCC2)c1	88*	-13	-1	-37	1
Cc1ccc(NC2=C(NC(=O)c3ccccc3)C(=O)c3ccccc3C2=O)cc1Cl	14	65*	11	2	-2
COc1ccc(NC(=O)Cn2c(=O)n(-c3ccccc3)c(=O)c3c4c(sc32)CCCC4)cc1	/	/	/	21	0
CC(C)(C)c1ccc(NC(=O)CSc2n[nH]c(=O)n2-c2cccnc2)cc1	-21	-10	-2	15	1
N#CC(C(=O)NC1CCCCC1)c1nc2ccccc2nc1N1CCOCC1 (stereo not given)	-1	/	/	-2	-1
CCOC(=O)CCC(=O)NCc1ccc2c(c1)cc(C)n2C	-8	2	0	-5	0
Cc1cnc(C(=O)Nc2ccc(S(=O)(=O)N(C(C)C)C(C)C)cc2)cn1	27	-3	4	3	0
CCCCCOc1ccc(C(=O)Nc2ccc(N3CCOCC3)cc2N2CCOCC2)cc1	-12	-2	-2	78*	0
Cc1csc(SCC(=O)Nc2ccccc2C)n1	7	-23	-4	17	0
COc1ccccc1NC(=O)c1sc(-c2ccc(Cl)cc2)cc1N	/	/	/	3	0
CN(C)/C=C/C(=O)c1ccc2noc(-c3cccc(F)c3)c2c1	-11	-4	46*	-2	0
COc1ccc(S(=O)(=O)N(C)C)cc1NC(=O)COC(=O)c1nc2nccc(C)n2n1	40*	-11	-2	7	-1
Cc1ccc(NC2CCCN(C(=O)c3cccnc3)C2)cc1C (stereo not given)	36*	-4	3	14	0
Cc1ccc(-c2ocnc2C(=O)Nc2ccccc2C(=O)N2CCCC2)cc1	57*	-7	0	-11	-1
CCOC(=O)C1CCN(C(c2ccc(OCC)cc2)c2c(O)cc(C)n(CCOC)c2=O)CC1 (stereo not given)	/	/	/	1	-1
CCN(CC)C(=O)Cn1c(=O)n(-c2ccc(OC)cc2OC)c(=O)c2c(C)c(C(=O)N(CC)CC)sc21	/	/	/	0	0
Cc1occc1C(=O)N/N=C/c1ccccc1[N+](=O)[O-]	35*	-2	-2	7	0
Cc1cccc(N=c2c([N+](=O)[O-])nn(-c3ccc(Cl)cc3)n2O)c1	10	?	11	2	1
CCOc1ccc(NC(=O)c2cc(OC)nc3ccccc23)cc1	57*	-11	-4	-3	-1
CSc1ccc(CCNS(=O)(=O)c2cc(-c3cc(C)no3)ccc2C)cc1	/	/	/	9	0
Cc1oc(-c2ccccc2F)nc1CN1CCC(C(=O)NCCC2=CCCCC2)CC1	32*	-8	-4	2	6
CN1CCN(S(=O)(=O)c2ccc(Oc3ccc(Br)cc3F)nc2)CC1	34*	1	-1	4	-1
COc1cc(Cl)c(C)cc1NC(=O)CC1SC(N2CCOCC2)=NC1=O (stereo not given)	99*	-4	0	-23	-1
CC(=O)NCCC(=O)Nc1ncc(S(=O)(=O)c2ccc([N+](=O)[O-])cc2)s1	-19	52*	10	7	0
SMILES	D2 antag	D2 PAM-1	D2 ag-1	D2 PAM-2	D2 ag-2
Cc1ccc(-c2nc3c(c(SCC(=O)Nc4cccc(C(=O)O)c4)n2)Cc2cccc(C)c2O3)cc1	/	/	/	-8	0
CC(=O)Nc1ccc(S(=O)(=O)Nc2ccccc2C(=O)N2CCCCC2)cc1	3	-9	-4	31*	-1
CC(C)C[C@@H](CO)N1CCN(Cc2ccccc2)CCC1=O	/	-9	-3	1	/
c1ccc(SCCOCCN2CCc3ccccc3C2)cc1	75*	-12	-7	-20	0
Clc1ccccc1CSc1nc2ccncc2[nH]1	32*	-1	1	-2	-1
CCOC(=O)c1sc(NC(=O)c2ccc(Cl)s2)cc1C	1	-7	-7	-13	0
